According to the supplement of paper PMC12636033:
± gives the standard deviation of the averaged measurements. Over roughly 33,000 sequences, “E-score (rank enrichment, -0.5 to 0.5)” has its median near -0.0068; the highest 2% begin near 0.24. Only a selection was taken, and the highest values are over-represented in it overall.

tested on: muMax20 (Max(13-93) K31hArg/K57hArg, M65Nle); experiment: PBM 8-mer E-score (E-score (rank enrichment, -0.5 to 0.5)); higher = stronger preferential binding
Protocol: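 Protein binding microarray (universal PBM chip covering all 10-mers in fixed probe flanks) with chemically synthesized human Max(13-93) bHLH-LZ analogs (not full-length Max) bearing noncanonical residues (hArg, Tha, Aib, Nle at 65) and aromatic Cys staples. Read-out per 8-mer (and its reverse complement): E-score (rank-based enrichment, -0.5 to 0.5) and Z-score of median probe intensity.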

Row | Sequence | PBM 8-mer E-score
1 | ATCAAGCA | 0.012 ± 0.021
2 | CCGTGATA | -0.0912 ± 0.033
3 | GCATAGTA | 0.277 ± 0.041
4 | CCAGCTAC | -0.139 ± 0.0043
5 | CTCTATTC | 0.00532 ± 0.064
6 | GGAACGAC | -0.0812 ± 0.036
7 | ACAATACA | 0.191 ± 0.02
8 | GAAACACA | 0.0586 ± 0.066
9 | AGACTAAT | -0.0591 ± 0.045
10 | GCGGATAA | -0.0466 ± 0.033
11 | AATAGAAC | 0.0563 ± 0.077
12 | CAGTGGGA | -0.0398 ± 0.11
13 | ACATCGTA | 0.101 ± 0.015
14 | ATGGATCG | -0.294 ± 0.055
15 | CTAGCGAC | -0.0457 ± 0.095
16 | GCGCGAAC | -0.0762 ± 0.17
17 | AGTATACC | 0.077 ± 0.053
18 | GGAGAACC | -0.142 ± 0.092
19 | ACACAGGA | 0.0105 ± 0.0057
20 | CTATAACC | 0.0519 ± 0.0013
21 | AGCAACAA | -0.0639 ± 0.14
22 | TGAAGACA | -0.094 ± 0.12

Row | Sequence | PBM 8-mer E-score
23 | ATACTAAC | 0.164 ± 0.066
24 | ACGTGACG | 0.271 ± 0.058
25 | GACGTGGC | -0.0512 ± 0.032
26 | ACCCACGC | 0.109 ± 0.027
27 | CGACTGCC | -0.163 ± 0.0073
28 | CGTATTTA | 0.248 ± 0.068
29 | ATTGAGAC | -0.0808 ± 0.13
30 | CAATACAC | 0.194 ± 0.043
31 | ACCGTCAA | -0.205 ± 0.0036
32 | ATGGACTA | 0.128 ± 0.015
33 | AAGCTGAC | -0.16 ± 0.059
34 | ATTAAGCA | 0.105 ± 0.11
35 | CAAATACA | 0.325 ± 0.037
36 | CCGTGATC | -0.311 ± 0.027
37 | TAAACAAA | 0.184 ± 0.008
38 | CCGTGACG | -0.149 ± 0.01
39 | CTACGATA | 0.082 ± 0.02
40 | ATATCATA | 0.253 ± 0.14
41 | ATAGTTAA | 0.261 ± 0.0096
42 | AAGTAGCC | -0.0862 ± 0.0056
43 | AGGTACAA | 0.128 ± 0.024
44 | AGATCTTC | -0.15 ± 0.053

Row | Sequence | PBM 8-mer E-score
45 | CACGTGGC | 0.442 ± 0.068
46 | AAAAAATA | 0.271 ± 0.019
47 | ACAAGCTG | -0.103 ± 0.091
48 | ATAAGGTA | 0.244 ± 0.019
49 | TGAACAAA | 0.00782 ± 0.029
50 | AACGAGGT | -0.0494 ± 0.052
51 | ATCCTCAT | -0.11 ± 0.076
52 | AATAATTC | 0.179 ± 0.12
53 | AAGTGTCT | 0.0152 ± 0.031
54 | ACTGATTA | 0.0963 ± 0.055
55 | CATATTAG | 0.121 ± 0.053
56 | AACATGAA | 0.0865 ± 0.011
57 | CACACGCA | 0.0877 ± 0.054
58 | ATCACATG | 0.296 ± 0.11
59 | GAAAAAAA | 0.255 ± 0.013
60 | CCACAGGG | -0.0979 ± 0.07
61 | ATAGTAAA | 0.262 ± 0.012
62 | CCGGCCCG | -0.259 ± 0.054
63 | AGAATGTA | 0.159 ± 0.034
64 | ACTGCAAA | 0.0247 ± 0.1
65 | GTCCGATA | -0.0402 ± 0.11
66 | CGAACCTC | 0.00719 ± 0.0044

Row | Sequence | PBM 8-mer E-score
67 | CCCGCCCC | 0.273 ± 0.057
68 | GAAAAATA | 0.158 ± 0.027
69 | AAAAACCT | 0.25 ± 0.024
70 | AGCCTATC | 0.0159 ± 0.029
71 | AGTGAGGG | -0.0244 ± 0.062
72 | ACCAACAC | 0.174 ± 0.0053
73 | ATGCATTA | 0.28 ± 0.079
74 | AAACATGG | 0.178 ± 0.064
75 | GGTAAGGA | -0.00502 ± 0.057
76 | CAAACCTA | 0.125 ± 0.027
77 | AATTAGTC | 0.0746 ± 0.11
78 | CCTTTTTA | 0.0863 ± 0.063
79 | ATGTTTGC | 0.119 ± 0.034
80 | GTACCACA | 0.115 ± 0.043
81 | GTTATATA | 0.25 ± 0.023
82 | AATATATA | 0.235 ± 0.04
83 | CATGTGGA | 0.213 ± 0.054
84 | AAGTAACA | 0.152 ± 0.018
85 | AACACATT | 0.0928 ± 0.081
86 | AACGGAGT | -0.013 ± 0.052
